# In PubChem BioAssay (NCI):
# This is part of a sample that, as a whole, favours compounds with a hit. Of some 83,000 tested, about 20% had one in any assay.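 Plates (96-well) were seeded with cells, treated with compound at one concentration, and incubated for 48 hours before percent growth was determined.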 Values without a mark were called inactive. The source made the active and inactive calls. The calls were made as follows: active = growth percent below 10; inactive = the rest.
# Tests used:
# Test in all cases: NCI-60 one-dose screen, 48 h (100 = growth as untreated, 0 = no growth, -100 = all killed)
# Details in all cases: 10 µM unless noted
# [1] = test system: NCI-H23 lung
# [2] = test system: NCI-H226 lung
# [3] = test system: NCI-H322M lung
# [4] = test system: HOP-62 NSCLC
# [5] = test system: NCI-H460 lung
# [6] = test system: HOP-92 NSCLC
# [7] = test system: NCI-H522 lung
# [8] = test system: A549/ATCC NSCLC
# [9] = test system: 786-0 renal
# [10] = test system: COLO 205 colon
Structure (SMILES),growth [1],growth [2],growth [3],growth [4],growth [5],growth [6],growth [7],growth [8],growth [9],growth [10]
COc1cc(-c2nc3occn3c2-c2ccnc(NCCCNS(=O)(=O)c3ccccc3)n2)ccc1F,45.6%,18.4%,78.3%,73.9%,47.8%,63.4%,26.6%,38%,63.8%,28.8%
COC(=O)C1=C(C(=O)Nc2cccnc2)C2OC1(C(Cc1ccccc1)Oc1ccccc1)C1OC21 (stereo not given),95.9%,88.4%,98.4%,93%,103%,-74.2% (active),-48% (active),88.8%,49.7%,-46.9% (active)
CN(C)c1ccc(-c2cc(-c3ccc(Nc4nc(Nc5ccc(Cl)cc5)nc(Nc5ccc(Cl)cc5)n4)cc3)nc(N)c2C#N)cc1,87.8%,107%,115%,73%,86.3%,46.3%,87.6%,72.3%,72.4%,69.8%
COc1ccc(C(c2cc(OC)c(OC)c(OC)c2)N2CCCC2)cc1 (stereo not given),85.3%,87.6%,87.5%,79.5%,84.3%,85.5%,58.5%,77.7%,93.4%,71.2%
C#Cc1cccc(Nc2nc3ccc([N+](=O)[O-])cc3nc2Nc2cccc(C#C)c2)c1,-54.6% (active),-42.3% (active),1.22% (active),-94.7% (active),-57.6% (active),-24.9% (active),-64% (active),-45.7% (active),-56.7% (active),-87.3% (active)
O=C(Cn1cc(CN2C(=O)c3ccccc3S2(=O)=O)nn1)Nc1cccc(Cl)c1,97.1%,117%,99%,125%,111%,105%,93.9%,111%,115%,114%
CCCCCCC(=O)Nc1ncc(Cc2ccc(C)cc2)s1,59.3%,64.1%,58.4%,40.3%,23.4%,60.4%,22.2%,47.5%,46%,16.5%
Cc1ccc(-c2nc(C(Cl)Cl)nc3cc(C)nn23)cc1,-18.4% (active),70.2%,-24.9% (active),7.49% (active),-64.8% (active),35%,4.52% (active),-4.14% (active),81.8%,-36.6% (active)
Cc1ccc2[nH]c(-c3ccc(S(C)(=O)=O)cc3)c(/C=N/N=C(N)N)c2c1,76.4%,76.6%,79%,58.3%,37.9%,59.9%,-7.31% (active),46.2%,44.9%,49%
Cn1cc(C(=O)c2nc(-c3c[nH]c4ccc(Br)cc34)no2)c2cc(Br)ccc21,83%,102%,73.4%,78.4%,12.5%,83.9%,84.2%,32.1%,99.4%,93.3%
COc1ccc(C(O)c2cc3c(N)c(C(=O)Nc4cccc(Cl)c4)sc3nc2C)cc1 (stereo not given),37.8%,29.5%,46.6%,26.6%,1.28% (active),74%,14.6%,21.2%,31.5%,3.71% (active)
CN(C)c1ccc(/C=C2/C=C(c3ccccc3)OC2=O)cc1,95.4%,105%,96.9%,96.3%,103%,98.2%,55.7%,96.4%,100%,99.3%
O=C1/C(=C/c2ccc(C(F)(F)F)cc2)COc2ccc(O)c(O)c21,38%,81.1%,50.2%,-36.7% (active),25.8%,-13.7% (active),-50.3% (active),54.2%,-78.6% (active),12.3%
C[C@@H]1O[C@@H](O[C@@H]2C[C@H](c3ccc4c(c3O)C(=O)C3=C(C4=O)[C@@]4(O)C(=O)C[C@](C)(O)C[C@@]4(O)C=C3)O[C@H](C)[C@H]2O)C[C@H](O)[C@@H]1O,93.2%,101%,108%,107%,98.5%,120%,82.8%,94.7%,101%,96.9%
Nc1ccc([N+](=O)[O-])cc1N=C/C=C/c1ccccc1,76.9%,72%,87.8%,88%,54%,82.2%,10.8%,72.7%,78.6%,65.5%
Cc1[nH]c(/C=C/C(=O)c2ccc(C(F)(F)F)c(F)c2)c(C)c1C(=O)NCC(C)C,101%,98.2%,101%,87.7%,101%,108%,99.4%,95.4%,103%,113%
COc1ccc(/C=C/C(=O)c2cc3c(N)c(C(=O)Nc4ccccc4C)sc3nc2C)cc1,36.1%,53.3%,35.7%,32.6%,1.23% (active),79.2%,-28.4% (active),20.1%,21.3%,-30.3% (active)
CCN1C(=O)N(CC)C2C1NN=C1SCC(=O)N12 (stereo not given),96.1%,91.6%,103%,100%,103%,114%,77.5%,102%,95.8%,44.7%
O=C(NCc1ccccc1O)c1cccc2ccccc12,47.8%,76.7%,95.9%,86.5%,70.3%,-8.54% (active),65.8%,87.4%,72.7%,106%
Cn1c(=O)c2c(nc(NC3=NS(=O)(=O)c4ccccc43)n2Cc2ccccc2)n(C)c1=O,92.5%,88.5%,101%,93.4%,102%,94%,94.1%,102%,101%,120%
COc1ccc(Nc2ncccc2NC(=O)c2cn(Cc3cccc(Oc4ccccc4)c3)nn2)cc1OC,76%,92.4%,83.7%,88%,97.4%,81.6%,77.1%,86.7%,90.5%,81.4%
COc1ccc(C/C(C)=C(/c2ccc(OCCN3CCCCCC3)cc2)c2ccc(OC(=O)NCc3ccccc3)cc2)cc1,86.4%,101%,93.2%,91.1%,70.7%,56%,75.2%,77%,83.5%,85.7%
CCOC(=O)n1cc(-c2nonc2-c2cn(C)c3ccccc23)c2ccccc21,55%,75.4%,44%,34.5%,14.5%,54.4%,18.4%,40.1%,48%,24.3%
CCOC(=O)c1c(C)nn(CC(O)c2ccccc2)c1NC(=O)Nc1cccc(F)c1 (stereo not given),97%,85.4%,88.8%,91.2%,93.6%,71.8%,81.8%,87%,88.7%,102%
Cc1[nH]c(C(=O)Nc2cccc(OC3CCNCC3)c2)c(Cl)c1Cl,75.3%,91.4%,84.8%,86.9%,77%,22.9%,99.2%,68.6%,63.8%,-35.3% (active)
O=C1/C(=C/c2ccccc2)CN(C(=O)c2cccnc2)C/C1=C\c1ccccc1,-30.5% (active),-43.7% (active),34.1%,0.894% (active),-35.1% (active),78.7%,-25.4% (active),17.2%,-53.8% (active),-29.5% (active)
COc1ccc(Cl)cc1Nc1nc(C(F)(F)F)ccc1C(=O)N/N=C/c1ccccc1Cl,16.9%,17.3%,1.34% (active),18.3%,4.25% (active),-47.7% (active),-13.9% (active),10.9%,11.8%,-59.5% (active)
